Results: PubChem BioAssay (Tox21)
Unmarked numbers belong to inactive results. Activity calls are given as the source filed them. Calls follow the shape of the dose curve; as a rule, active = well fitted curve in the direction sought with a large enough effect in the repeat runs; inconclusive = weak or mixed curves; inactive = flat fitted curve, though single readings scatter.

assay: qHTS assay to test for compound auto fluorescence at 590 nm (red) in HepG2 cells (AID 720674); conditions: HepG2 autofluorescence, red 540/590 nm, 1 h; series mostly up to 46 µM; fluorescence, relative to Rose Bengal: at the top concentration
From the text: U.S. Tox21 Program National Center for Advancing Translational Sciences [NCATS] NIH Chemical Genomics Center [NCGC] U.S. Environmental Protection Agency [EPA] National Institutes of Environmental Health Sciences [NIEHS] National Toxicology Program [NTP] U.S. Food and Drug Administration [FDA] Tox21 Assay Overview: Compound auto fluorescence often interferes with screening of the compound library against various biological targets and signaling pathways. Some of these compounds may have fluorophoric properties. Such properties may interfere with the assay outputs resulting in false positives and/or negatives. To decrease such complications and ensure the compound activities are relevant in terms of biological response, the Tox21 10K compound library was screened for auto fluorescence. From the fluorophores used as reporter signals in our screening assays, the auto fluorescence equivalencies of compounds against three fluorophores have been evaluated: Triamterene, Fluorescein and Rose Bengal sodium for blue, green and red fluorescence, respectively. The fluorescence intensities were measured using Excitation/Emission wavelengths at 405/460nm, 485/535nm and 540/590nm for blue, green and red labels, respectively. This assay includes the red fluorescence data.
Tox21 Assay Protocol Summary: 2,000 HepG2 cells in 5 uL of culture medium (MEM containing 10% FBS) per well were dispensed into black wall/clear bottom 1536-well plates using a Multidrop Combi Dispenser (ThermoFisher Scientific, Waltham, MA). The assay plates were incubated overnight at 37 C to allow cell attachment to the well bottom, followed by the transfer of 23 nL compound or DMSO vehicle by a pintool work station (Kalypsys , San Diego, CA). After the assay plates were incubated for 1 hr at 37 C and 5% CO2, fluorescence intensities in the assay plates were measured by an Envision (PerkinElmer, Shelton, CT) plate reader using three labels for measuring blue, green and red fluorescence at […] 460, 535 and 590 nm respectively.
% is scaled to controls: 0 for no effect and ±100 for the full control effect.

Row | SMILES | fluorescence, relative to Rose Bengal | outcome
1 | Cc1ccc(Cl)cc1Cl | -0.0874% [at 91.3 µM] | –
2 | CCCCCCOC(=O)CCCCC(=O)OCCCCCC | 0.185% [at 91.3 µM] | –
3 | NC(=O)Nc1ccccc1 | -0.0675% [at 91.3 µM] | –
4 | Nc1c[n+](N2CCOCC2)no1 | -0.117% | –
5 | CC1=CC(C)C(C=O)CC1 (stereo not given) | -0.382% [at 91.3 µM] | –
6 | O=C(O)CCCl | -0.165% [at 95.7 µM] | –
7 | COC(C)(C)CCCC(C)CC=O (stereo not given) | 0.0868% [at 91.3 µM] | –
8 | Cc1nc2c([nH]1)c(=O)n(C)c(=O)n2Cc1ccco1 | -0.736% | –
9 | O=[N+]([O-])c1ccc(F)cc1F | -0.329% [at 91.3 µM] | –
10 | Cc1cccn2c(=O)c(-c3nnn[nH]3)cnc12 | -0.478% | –
11 | CO/N=C(/C(=O)N[C@@H]1C(=O)N2C(C(=O)OCOC(=O)C(C)(C)C)=C(C)CS[C@H]12)c1csc(N)n1 | 0.134% | –
12 | Cn1cc(S(C)=O)c(=O)c2ccc(F)cc21 (stereo not given) | -0.0165% | –
13 | O=C(O)COc1nn(Cc2ccccc2)c2ccccc12 | -0.484% | –
14 | CCOC(=O)C(=O)OCC | -0.839% [at 91.3 µM] | –
15 | CCn1nc(C(=O)O)c(=O)c2cc3c(cc21)OCO3 | 0.139% [at 18.6 µM] | –
16 | O=c1n(CCO)c(=O)n(CCO)c(=O)n1CCO | – | inactive
17 | CCCc1cc(C(N)=S)ccn1 | -0.518% | –
18 | NC(=O)COCCN1CCN(C(c2ccccc2)c2ccc(Cl)cc2)CC1 (stereo not given) | -0.0451% | –
19 | CC/C=C\CC/C=C/CO | 0.0976% [at 91.3 µM] | –
20 | C1CN(CCOCCN2CCOCC2)CCO1 | -0.0245% [at 91.3 µM] | –

Row | SMILES | fluorescence, relative to Rose Bengal | outcome
21 | CCSC(=O)N(CC(C)C)CC(C)C | 0.0682% [at 91.3 µM] | –
22 | O=C(O)CNC(=O)c1ccc([N+](=O)[O-])cc1 | 0.28% [at 91.3 µM] | –
23 | O=c1cc(CO)occ1O | – | inactive
24 | C[N+](C)(C)CCCCCC[N+](C)(C)C | 0.505% | –
25 | CC(=O)OCC(=O)[C@@]1(O)CCC2C3CCC4=CC(=O)CC[C@]4(C)C3[C@@H](O)C[C@@]21C (stereo not given in full) | 0.0946% | –
26 | COc1ccc(CCN(C)CCCC(C#N)(c2cc(OC)c(OC)c(OC)c2)C(C)C)cc1OC (stereo not given) | -0.0103% | –
27 | O=C(O)c1ccccc1OP(=O)(O)O | -0.639% | –
28 | N=C(N)c1ccc(OCCCOc2ccc(C(=N)N)cc2)cc1 | -0.666% | –
29 | CCOC(=O)CCC(C)=O | 0.206% [at 91.3 µM] | –
30 | CN(C)CCCNCCCN(C)C | 0.0188% [at 91.3 µM] | –
31 | CC(C)(c1ccc(O)cc1)c1ccc(O)cc1 | – | inactive
32 | C[N+](C)(C)CC(O)CC(=O)[O-] (stereo not given) | -0.16% | –
33 | CC(C)OC(=O)c1ccccc1 | 0.158% [at 95.7 µM] | –
34 | CCC(C)S (stereo not given) | -0.0609% [at 3.72 µM] | –
35 | CCCCCCCCCCCCN(CCCCCCCCCCCC)CCCCCCCCCCCC | 0.0328% [at 91.3 µM] | –
36 | CC(C)CNCC(C)C | -0.0445% [at 91.3 µM] | –
37 | O=C1OC(=O)C2CCCCC12 (stereo not given) | -0.25% [at 91.3 µM] | –
38 | ClC(Cl)(Br)Br | 0.0124% [at 91.3 µM] | –
39 | CC(C[N+](C)(C)C)OC(N)=O (stereo not given) | -0.245% | –
40 | c1ccc(CC2=NCCN2)cc1 | 1.02% [at 18.6 µM] | –
